# Bioassay records: PubChem BioAssay, several laboratories
# Only some compounds are listed: those with a hit (about 4.3% of all), similar ones and a draw of the others.
# NR3A LBD binder: binders of NR3A ligand-binding domain, primary screen, biophysical, differential scanning fluorimetry, uHTS. Glutamate receptor ionotropic, NMDA 3A (GRIN3A) ligand-binding domain. NR3A LBD differential scanning fluorimetry, Tm shift; 0% = protein alone, 100% = glycine-bound protein. Tm shift relative to glycine control, % at 25 µM. 2.5% of 340,000 active;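 active = melting temperature shift of at least 10% of the positive control shift, at one fixed dose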
# rCAG binder: binders of r(CAG) RNA repeats, primary screen, biochemical, fluorescence; 1.3% of 370,000 active; AID 651821, 2012; r(CAG) RNA repeat, TO-PRO-1 dye displacement fluorescence; inhibition, % at 3 µM;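 active = inhibition above the plate cutoff, the mean of all test compounds on that plate plus 3 SD, cut at about 35% in these data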;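 also: 0% = DMSO alone and 100% = 100 µM mitoxantrone as full dye displacement; higher means more dye released from RNA so lower well fluorescence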
# NadD block: inhibitors of S. aureus NadD, primary screen, biochemical, colorimetric, uHTS; purified NadD enzyme, colorimetric absorbance read-out; inhibition, % at 20 µM; 0.78% of 360,000 active; AID 602399, 2012; in the data active = inhibition above about 26%
# FAS TE block: FAS thioesterase domain inhibitors, primary screen, biochemical, fluorescence intensity, uHTS. recombinant FAS-TE, OMFH fluorogenic substrate, fluorescence endpoint. inhibition, % at 15 µM. Fatty acid synthase (Homo sapiens), P49327. 0.67% of 360,000 active;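 active = compounds whose normalised, plate-corrected inhibition of enzyme fluorescence in the single-dose primary screen is 50% or more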;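 also: 0% = DMSO with enzyme and 100% = substrate without enzyme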
# rCAG bind conf: small molecules binding CAG repeat RNA – biochemical, fluorescence, confirmation; shares compounds with rCAG binder; inhibition, % at 3 µM; 70% of 4,300 active; r(CAG) RNA repeat, TO-PRO-1 dye displacement fluorescence;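 active = inhibition above a per-plate cutoff, the mean inhibition of sample wells plus 3 SD, cut at about 35% in these data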;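 also: loss of TO-PRO-1 fluorescence as compound displaces dye from 1x1 AA loop RNA; 0% = DMSO only wells and 100% = 100 µM mitoxantrone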
# DNA CAG counter: displacement of TO-PRO-1 from CAG DNA duplex, counter-screen for rCAG RNA repeat binder project, biochemical, fluorescence, TO-PRO-1 dye, d(CAG) DNA oligo | 94% of 4,300 active | shares compounds with rCAG binder | AID 652068, 2013 | inhibition, % at 3 µM | d(CAG) DNA oligo TO-PRO-1 dye displacement;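 active = inhibition above its plate's cutoff, the mean test-well inhibition plus 3 SD, cut at about 4.8% in these data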;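 also: 0% = DNA dye mix with DMSO and 100% = 100 µM mitoxantrone; hits displace the dye from DNA and so lower well fluorescence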
# dCAG dye DR: inhibitors of DNA CAG/GTC TO-PRO-1 complex, dose response, counter-screen for rCAG RNA repeat binder project, biochemical, fluorescence, TO-PRO-1 dye | IC50, µM | shares compounds with rCAG binder | DNA CAG/GTC duplex TO-PRO-1 dye displacement fluorescence | 20% of 250 active; in the data active = IC50 below about 10 µM
# An asterisk follows results filed as active; i = inactive; · = no result given.
SMILES,NR3A LBD binder,rCAG binder,NadD block,FAS TE block,rCAG bind conf,DNA CAG counter,others
C=CCN1[C@H](CO)[C@H](c2ccc(C#CC3(O)CCCC3)cc2)[C@@H]1C#N,·,6,·,·,·,·,
COc1ccc(S[C@]2(C(=O)N3CCN(c4ncccn4)CC3)CC(=O)N(c3ccc(OC)cc3)[C@@H]2c2ccc(OC)cc2)cc1,·,15,·,·,·,·,
CCOc1cc(/C=C\c2nc(O)c([N+](=O)[O-])c(=O)[nH]2)ccc1OC(C)CC (configuration not stated),4,45*,-3,-8,46*,9.5*,dCAG dye DR=>30
COc1ccc(/C=C2/SC(=O)N(NS(=O)(=O)c3ccccc3)C2=S)cc1OC,-7,69*,0,-2,58*,23*,
Cc1cc(C(=O)Nc2ccc(Cl)c(Cl)c2)n(-c2ccccc2)n1,·,1,·,·,·,·,
Cc1[nH]c(=O)nc(SCc2ccc(Cl)c(Cl)c2)c1C#N,-5,38*,3,-10,30,7.2*,
Oc1ccc(-c2cc(-c3ccc(O)cc3)nc(-c3ccccc3)n2)cc1,29*,65*,2,36,51*,26*,dCAG dye DR=i
Cc1[nH]c2ccccc2c1/C=N/NC(=O)c1cccc([N+](=O)[O-])c1,-3,6,2,17,·,·,
COC(=O)[C@]12C[C@H](CC(=O)N3CCC(c4ccccc4)CC3)C(=O)N(Cc3cccc4ccccc34)C1=C[C@H](C(C)(C)C)O[C@@H]2C,·,4,·,·,·,·,
O=C(C[C@H]1C[C@H](C(=O)N2CCOCC2)[C@@]2(CCC3CCCC3)c3[nH]c4cc(-c5ccco5)ccc4c3CCN2C1=O)NCC12CC3CC(CC(C3)C1)C2,3,13,24,30,·,·,
O=S(=O)(Nc1ccc(N=Nc2ccc(O)c3ccccc23)cc1)c1ccccc1,8,67*,26,39,65*,32*,
CC(=O)Nc1ccc(Nc2nc3ccccc3nc2NS(=O)(=O)c2ccccc2)cc1,4,34,-4,-3,·,·,
CCC1CCCCN1C(=O)c1cccc(S(=O)(=O)Nc2cc(C(F)(F)F)ccc2Cl)c1 (configuration not stated),4,36*,2,6,56*,16*,
COc1ccc(-c2cc(-c3ccccc3)nc(-c3ccc4c(c3)NC(=O)CO4)c2)cc1,3,5,28,20,·,·,
COCCSc1nnc(NC(=O)c2ccc([N+](=O)[O-])cc2)s1,1,-1,2,3,·,·,
COC(=O)c1cc(OC)c(OC)cc1NC(=S)Nc1cc(Cl)ccc1OC,-3,2,-4,-3,·,·,
Cc1ccc(Sc2ncccc2C(=O)NCc2cc([N+](=O)[O-])ccc2O)cc1C,-7,35*,5,-1,22,5.3*,
O=C(c1ccc(F)cc1)N1CCN(Cc2ccccc2)CC1,-2,-5,0,-2,·,·,
Cc1ccc(C)c(NC(=O)C2CCCN(c3cnccn3)C2)c1 (configuration not stated),1,-1,-1,-4,·,·,
Cc1ccc(NC(=S)N(Cc2cccc(Br)c2)CC2CCC(C(=O)O)CC2)cc1Cl (configuration not stated),-7,44*,5,45,60*,21*,dCAG dye DR=i
CC1(C(=O)NS(=O)(=O)c2cccc(F)c2)CCN1C(=O)c1ccccc1CCc1ccccc1 (configuration not stated),·,52*,1,-1,43*,11*,
Cc1ccc(-c2nn(CCC(=O)O)cc2/C=C\C(=O)c2ccc(Br)cc2)cc1,1,68*,-2,6,74*,32*,dCAG dye DR=i
CC(C)n1c(O)c(N=Nc2ccc(Cl)c(C(=O)O)c2)c2ccccc21,0,38*,-6,1,36*,9.0*,
CCc1cc(=O)oc2cc(C)cc(OCC(=O)NC(Cc3ccc(Cl)cc3)C(=O)O)c12 (configuration not stated),2,34,0,23,·,·,
Cc1cc(NS(=O)(=O)c2ccc(NC(=O)/C=C/c3ccccc3Cl)cc2)no1,6,71*,0,-3,56*,23*,
SMILES,NR3A LBD binder,rCAG binder,NadD block,FAS TE block,rCAG bind conf,DNA CAG counter,others
CCc1ccc2c(CN3CCOCC3)cc(=O)oc2c1,-5,-2,-2,-8,·,·,
Cc1nc(NCCc2ccc(S(N)(=O)=O)cc2)c2c3c(sc2n1)CCC3,-1,6,12,-6,·,·,
O=C(O)c1ccc(Cl)c(S(=O)(=O)N(Cc2ccccc2)c2ccc(Cl)cc2)c1,-22,73*,1,-5,65*,26*,
Cc1ccc(Nc2ccc(N)cc2S(=O)(=O)O)cc1,-4,36*,2,-2,26,7.2*,
Cc1cccc(-c2cccc3c4c([nH]c23)[C@@H]2C[C@H](N(C)C(=O)c3ccccc3C)[C@H]([C@H](C)O)CN2CC4)c1,·,4,·,·,·,·,
C=CCNC(=O)NC[C@@]1(C(=O)OC)CC(=O)N(C)[C@@H]1c1ccccc1,·,2,·,·,·,·,
COc1ccc(Cn2ccc3ccc(-c4ccc5ccn(C(=O)c6ccc(C)cc6)c5c4)cc32)cc1,·,11,·,·,·,·,
O=C(COC(=O)c1cccc(NS(=O)(=O)c2ccc(F)c(F)c2)c1)NC(=O)NC1CCCC1,2,36*,-9,11,26,5.0*,
CC(C)C[C@@H](CN1CCCC1CN1C(=S)NC[C@@H]1Cc1ccc(O)cc1)N1C[C@H](Cc2ccccc2)N(CC2CCCCC2)C1=S (some centres not stated),9,7,28,-67,·,·,
Nc1ccc2nc(-c3ccccc3)[nH]c2c1,-5,2,-1,-2,·,·,
O=C(Nc1ccccc1C(=O)O)c1cccc(NS(=O)(=O)c2ccc(Br)cc2)c1,8,81*,-5,7,68*,26*,
COc1cccc(NC(=O)Nc2nnc(Cc3ccccc3)s2)c1,9,41*,-1,2,22,15*,
N#Cc1ccc(OCCCN2CCC(C(O)(C3=CCCC3)c3ccccc3)CC2)cc1 (configuration not stated),·,0,·,·,·,·,
Cc1cc(F)ccc1C(=O)N1CCC(Oc2cccnc2)CC1,·,-1,·,·,·,·,
CN(C(=O)COC(=O)c1cc(NS(=O)(=O)c2cc([N+](=O)[O-])ccc2Cl)ccc1O)C1CCCCC1,8,56*,8,36,53*,17*,
O=S(=O)(Nc1ccc(Br)cc1)c1cccc(NS(=O)(=O)c2cccs2)c1,6,37*,3,23,29,6.9*,
CCCC1CCC2(CCC(=O)N2CCOC)CC1 (configuration not stated),·,2,·,·,·,·,
Cc1ccc(C(=O)N/C(=C\c2ccc(Br)cc2)c2nc(=S)[nH][nH]2)cc1,9,41*,15,1,53*,23*,
